# Data from PubChem BioAssay (NCI).
# About 83,000 compounds went through this panel and 20% of them were active in at least one assay; those are over-represented in the sample as a whole.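 The endpoint reported here, percent growth, reads 100 for growth as untreated, 0 for no net growth and -100 for all cells dead.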 A number with no mark means an inactive call. Active and inactive are the calls of the source.
# Tested on: MCF7 breast
# Test: NCI-60 one-dose screen, 48 h (100 = growth as untreated, 0 = no growth, -100 = all killed)
# Conditions: 10 µM unless noted
# Method: Growth inhibition of the MCF7 human tumor cell line is measured as a screen for anti-cancer activity. Cells are grown in 96 well plates and exposed to the test compound for 48 hours. Compounds are tested at a single concentration, which is 10^-5 M for most compounds. The reported endpoint is percent growth (GI% or GIPRCNT), where numbers from 0 - 100% represent growth inhibition, and numbers from -100% - 0 represent cell death. For example, a value of 40 represents 60% growth inhibition. A value of 0 means no net growth occurred over the course of the experiment. A value of -40 indicates 40% of cells at the beginning of the experiment died by the end of the experiment. A value of -100 means all cells are dead at the end of the experiment.
# NCI-60 Human Tumor Cell Lines Screen was performed using the standard one-dose NCI protocol, which is described in more detail at https://dtp.cancer.gov/discovery_development/nci-60/default.htm.
# Compounds with GIPRCNT values below 10 were considered active. Activity score was based on GIPRCNT using the following formula: […]
# Score is 0 for GIPRCNT values of 100 or above, 50 for GIPRCNT values of 0, and 100 for GIPRCNT values of -100.
row,SMILES,growth
1,CCOC(=O)C#Cc1c(C(=O)OCC)nnn1[C@@H]1O[C@H](CO)[C@H]2OC3(CCCCC3)O[C@H]21,8.45% (active)
2,C=C(CNCCc1ccc(O)cc1)[C@@H]1CC[C@]2(CO)CC[C@]3(C)[C@H](CC[C@@H]4[C@@]5(C)CCC(NCCO)C(C)(C)[C@@H]5CC[C@]43C)[C@@H]12 (stereo not given in full),-72.3% (active)
3,COC(=O)c1c2c(c(C)[n+]([O-])c1C)C(=O)C=C(NCc1ccc(Br)cc1)C2=O,-56.9% (active)
4,COc1ccc2nc3ccc(OC)cc3c(SCCCN)c2c1,28.7%
5,N#CC1=C(N)Oc2c(sc3c(F)cccc23)C1c1ccc(F)cc1 (stereo not given),18.9%
6,Cc1nc2sc(C(=O)Nc3cccc(Cl)c3C)c(N)c2cc1C(=O)c1ccccc1,11.1%
7,Nc1c(C(=O)Nc2ccccc2Cl)sc2nc3c(cc12)C(O)CCC3 (stereo not given),24.4%
8,CC1Cc2c(Cl)ncnc2N(C)c2ccc(F)cc21 (stereo not given),97.9%
9,CCOP(=O)(OCC)c1nc(-c2ccccc2)oc1NCc1cccnc1,103%
10,O=C1/C(=C\c2cn(-c3ccccc3)nc2-c2ccc(-c3cccs3)cc2)CCc2ccccc21,38.3%
11,O=C(CN1C(=O)CCC1=O)Nc1ncc(Cc2ccc(F)cc2)s1,92.4%
12,Cc1c(-n2nnc(-c3nc4ccccc4s3)c2N)c(=O)n(-c2ccccc2)n1C,90.6%
13,C/C(=N\NC(=O)c1ccccc1O)c1cccc(/C(C)=N/NC(=O)c2ccccc2O)n1,44.3%
14,CC(C)N1CCN(Cc2ccc3c(NNC(=O)c4ccccc4)nc4cc(F)ccc4n23)CC1,9.7% (active)
15,COc1ccc(-c2nn(-c3ccccc3)cc2/C=C2/SC(=S)N(C)C2=O)cc1,75.3%
16,CN(C)c1ccc(/C=C/C(=O)c2ccc(-n3cc(CN4CCN(c5cc6c(cc5F)c(=O)c(C(=O)O)cn6C5CC5)CC4)nn3)cc2)cc1,24.2%
17,O=C(CSc1nc2ccc([N+](=O)[O-])cc2[nH]1)Nc1cccc(C(F)(F)F)c1,15.7%
18,N#Cc1c(N)nnn1Cc1cc(=O)oc2c1ccc1ccccc12,92.6%
19,CCCCCOc1ccc(C(=O)/C(Br)=C/C(=O)O)cc1,91.7%
20,COc1ccc(-c2cn(-c3cc(OC)c(OC)c(OC)c3)c(=O)n2C(C)=O)cc1,89%

row,SMILES,growth
1,O=[N+]([O-])C1C(c2ccccc2)C12c1ccccc1-c1ccccc12 (stereo not given),9.88% (active)
2,CCN1CC(=O)N(/N=C2\C(=O)Nc3ccccc32)C1=S,84.1%
3,NC(=O)CCC(C(=O)O)N1C(=O)c2ccc(O)cc2C1=O (stereo not given),105%
4,Cc1cc2c(O)c(-c3cccc(Cl)c3)c3sc(=O)oc3c2cc1C,26.3%
5,OB(O)c1cccc(-c2nc3ccc4[nH]ncc4c3c3c2CCCC3)c1,70.1%
6,COc1ccc(-c2ccc3cnc4sc(-c5ccc(OC)cc5)nc4c3n2)cc1,78%
7,O=C(Nc1nn(-c2ccc(Cl)cc2Cl)nc1-c1ccccc1)c1ccccc1,105%
8,CCOC(=O)c1[nH]c(=O)c2c(C)nc(-c3ccccc3)cc2c1O,92.7%
9,COc1ccc(/C=C2\C(=O)N=C3N2NC(c2cc(Br)ccc2O)C=C(C)N3c2ccccc2)cc1 (stereo not given),83.7%
10,O=C(Cn1c2c(c3ccccc31)CCCC2)Nc1ccc(-c2nc3ccccc3s2)cc1,30.8%
11,CCCCCCCCCCCCCCCCCCOc1ccccc1CC(=O)OCC[N+]1(C)CCCC1,32.3%
12,CN(C)CCNC(=O)c1cccc(-c2cnc3ccc(-c4ccc5c(c4)OCO5)nn23)c1,27.1%
13,COc1ccc(CC(C#N)c2cc3ccccc3[nH]2)cc1 (stereo not given),94%
14,O=C(Nc1ccc(-c2nc(N3CCOCC3)c3cccn3n2)cc1)Nc1cccnc1,4.54% (active)
15,C[C@H](NC(=O)[C@@H](C)N)[C@H](Oc1ccc2c(cnn2-c2ccc(F)cc2)c1)c1ccc2c(c1)OCCO2,46.4%
16,C=C(C)[C@@H]1CC[C@]2(C(=O)OC)CC[C@]3(C)[C@H](CC[C@@H]4[C@@]5(C)C/C(=C/NC(N)=S)C(=O)C(C)(C)[C@@H]5CC[C@]43C)[C@@H]12,80.7%
17,COc1cc2c(c(OC)c1OC)-c1ccc(OC)c(=O)cc1[C@@H](NC(=O)CCl)CC2,18.1%
18,CN1CCN(c2ccc(NC(=O)c3cncnc3Nc3ccc(OCc4ccccn4)c(Cl)c3)cc2)CC1,26.5%
19,O=C(Nc1cccc([N+](=O)[O-])c1)c1cc2ccccc2cc1O,-4.92% (active)
20,O=C1N[C@@H]2NC(=[N+]3CCOCC3)N[C@@H]2N1,95.9%
